Test [1] has as its target T1, Aspartate--tRNA(Asp/Asn) ligase (Mycobacterium tuberculosis (strain ATCC 25618 / H37Rv)) (UniProt P9WFW3). Note: in the data most compounds retested in dose-response had high values.
T1 sequence (whole entry): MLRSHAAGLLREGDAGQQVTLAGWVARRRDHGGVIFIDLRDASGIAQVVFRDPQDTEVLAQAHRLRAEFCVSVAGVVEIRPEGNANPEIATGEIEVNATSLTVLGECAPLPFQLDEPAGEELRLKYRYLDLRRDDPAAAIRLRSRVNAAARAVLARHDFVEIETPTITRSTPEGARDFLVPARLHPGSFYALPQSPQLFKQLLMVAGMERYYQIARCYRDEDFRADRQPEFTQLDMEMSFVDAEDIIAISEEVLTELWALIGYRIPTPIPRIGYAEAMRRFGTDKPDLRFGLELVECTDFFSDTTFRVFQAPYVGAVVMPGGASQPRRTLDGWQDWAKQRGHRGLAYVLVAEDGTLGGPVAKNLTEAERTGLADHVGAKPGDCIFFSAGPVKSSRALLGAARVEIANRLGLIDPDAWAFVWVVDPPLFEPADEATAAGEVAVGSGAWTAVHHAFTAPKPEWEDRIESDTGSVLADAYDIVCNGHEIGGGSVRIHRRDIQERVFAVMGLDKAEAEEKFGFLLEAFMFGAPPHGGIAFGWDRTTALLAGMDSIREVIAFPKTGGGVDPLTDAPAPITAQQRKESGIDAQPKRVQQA
In words: Assay for Asp RNA synthetase-1 from Mycobacterium tuberculosis. In kind it is functional. Further details: scale not given: direction of the effect not stated beside the values. Conditions: 30 µM.

Test [2] deals with Shiga toxin 2 (Escherichia coli O157:H7) (UniProt P09385+P09386). Put plainly: E. coli 0.157:H7 Shiga Toxin SOP - stx2 screening assay. In kind it is functional. Further details: scale not given: direction of the effect not stated beside the values. As to conditions: 30 µM.

On to `COC(=O)C(c1cc(F)ccc1F)N(C)C(=O)c1ccnc(C)n1` (centres undefined), for which the Percent Effect in test [1] is -0.393%; in test [2] it was -2.56%.

Consider `COC[C@@]12CCO[C@@H]1CCN(Cc1ccccc1F)C2`, for which the results for the Percent Effect in test [1] and in test [2] were 0.843% and -24.5%, respectively.

For `CNC(=O)CN(C)c1nc(-c2ccncc2)nc2c1CCN(C(C)=O)C2`, the results for the Percent Effect in test [1] and in test [2] were -1.03% and -0.42%, respectively.

`O=C(c1ccc(F)cc1)N1C[C@@H]2OCCN(c3ncccn3)[C@@H]2C1`: the Percent Effect in test [1] is -0.874%; in test [2], -4.11%.

As to `CC(=O)N1CCCC(c2ccc(Nc3nc(C)cc(C)n3)cn2)C1` (centres undefined), the Percent Effect in test [1] was -1.31%; in test [2], 3.11%.

As to `NC[C@H]1CC[C@H](C(NC(=O)c2ccccn2)c2ccccn2)CC1` (some centres undefined), the results for the Percent Effect in test [1] and in test [2] were 1.43% and 17%, respectively.

As for `O=C(COc1coc(CN2CCCCCC2)cc1=O)c1ccccc1`, the Percent Effect in test [1] was -4.01%; in test [2], -112%.

As to `COc1c(C2CCCN2C(=O)c2csc(C(C)C)n2)c(C)nn1C` (centres undefined), the Percent Effect is 5.31% in test [1] and 4.42% in test [2].

On to `CC(CNC(=O)N1CCSCC1)Cc1cccs1` (centres undefined), for which the results for the Percent Effect in test [1] and in test [2] were 1.56% and 6.01%, respectively.

Regarding `COc1ccc(C)cc1CNCc1ccc(-n2nc(C)cc2C)nc1`, the Percent Effect was -2.68% in test [1] and 26.6% in test [2].

With `O=C(CCc1ccccc1)N1CCn2cc(Cn3cncn3)nc2C1`, the Percent Effect in test [1] was -1.12%; in test [2] it was -10%.

As to `O=C(CNC(=O)N1CCc2c([nH]c3ccc(Cl)cc23)C1)N1CCOCC1`, the Percent Effect in test [1] is 3.4%; in test [2], -37.6%.

As for `CC(CN1CCOCC1)NCc1nncn1C1CCCCC1` (centres undefined), the Percent Effect in test [1] is 0.0836%; in test [2], -15.5%.

Turning to `CCCn1c(C)cc(C(=O)CN2C(=O)c3ccccc3CS2(=O)=O)c1C`, the Percent Effect was 0.257% in test [1] and -23.8% in test [2].

Take `N#CCCN(CCC#N)C(=O)CN1CCCC1Cc1cccc(F)c1` (centres undefined): the Percent Effect is 5.73% in test [1] and -0.707% in test [2].

`COc1c(CNCCNC(=O)c2ccc(C)cc2)c(C)nn1C`: the Percent Effect in test [1] was -4.08%; in test [2] it was -32.3%.

As for `Cc1ncc(CNCC2CCCN2c2cccnn2)s1` (centres undefined), the figures for the Percent Effect in test [1] and in test [2] were 0.684% and -14.7%, respectively.

As to `CC(O)CN1CCC(CNCc2cccc(Br)c2)CC1` (centres undefined), the Percent Effect in test [1] was -1.97%; in test [2] it was 18.9%.

Consider `CCN1C(=O)CCC12CCCN(Cc1nccs1)CC2` (centres undefined), for which the Percent Effect came to 2.52% in test [1] and 1.68% in test [2].

With `CCCc1cc(C(=O)N2CCCC2c2cccnc2)[nH]n1` (centres undefined), the results for the Percent Effect in test [1] and in test [2] were 3.74% and 11.1%, respectively.

With `O=C(Cc1cccc(Cl)c1)N[C@@H]1CCNC[C@H]1O`, the figures for the Percent Effect in test [1] and in test [2] were -3.06% and 49.4%, respectively.

For `Cc1nnc(NCC2(c3ccc(Cl)cc3Cl)CCOCC2)c(C#N)c1C`, the Percent Effect is 1.93% in test [1] and -16.4% in test [2].

Turning to `Cc1ccc(NC2CCN(C(=O)CC3CCCO3)CC2)nn1` (centres undefined), the results for the Percent Effect in test [1] and in test [2] were -2.07% and 4.7%, respectively.

As for `COCCOc1ccc(NC(=O)C2CCCN(C(N)=O)C2)cn1` (centres undefined), the Percent Effect in test [1] is -2.23%; in test [2] it was -2.19%.

As to `CC(NC(=O)NCCOc1ccc(F)c(F)c1)c1nncn1C` (centres undefined), the Percent Effect is -4.5% in test [1] and 27.5% in test [2].

For `COc1ccc2cc(C(=O)N3CCCCC3Cn3cccn3)[nH]c2c1` (centres undefined), the values for the Percent Effect in test [1] and in test [2] were -2.15% and 16.3%, respectively.

With `CN(C)c1cc2c(nn1)CCN(C(=O)C1CCc3ccccc31)C2` (centres undefined), the Percent Effect in test [1] was 5.85%; in test [2], 5.96%.

On to `CN(Cc1ccc(F)cc1)C(=O)Cn1nc(-c2ccc(F)cc2)oc1=O`, for which the Percent Effect in test [1] was 5.72%; in test [2], -25.7%.

For the compound `CNS(=O)(=O)c1cc(C(=O)NC2CCOc3ccccc32)cc(C)c1C` (centres undefined), the Percent Effect in test [1] was -2.19%; in test [2], 3.19%.

Regarding `c1ccc2sc(N3CCOC(Cn4cccn4)C3)nc2c1` (centres undefined), the Percent Effect in test [1] came out at 6.21%; in test [2] it was 12.4%.

As to `COCCN1CCN(CCS(=O)(=O)C(F)(F)F)CC1C` (centres undefined), the values for the Percent Effect in test [1] and in test [2] were -2.33% and 96.7%, respectively.

Take `COC(=O)CCNC(=O)c1ccoc1CN1c2ccccc2CC1C` (centres undefined): the values for the Percent Effect in test [1] and in test [2] were 0.0912% and -1.74%, respectively.

Take `COCc1nn(C(C)C)c2c1CCN(Cc1cccs1)C2`: the Percent Effect in test [1] was -2.9%; in test [2], 18.3%.

Consider `CCn1cc(NC(=O)NCc2ccc(CN3CCOCC3)cc2)cn1`, for which the values for the Percent Effect in test [1] and in test [2] were 3.24% and -35.1%, respectively.

Take `CCN(CC1CCOC1)C(=O)c1ccccc1NS(=O)(=O)CC` (centres undefined): the Percent Effect in test [1] is -4.47%; in test [2], 33.3%.

As for `Cc1cc(C)n(CC2CCCCN2C(=O)c2cnn(C)c2)n1` (centres undefined), the Percent Effect in test [1] was -5.01%; in test [2], -14%.

For `CCc1nc(CC(=O)Nc2cnn(CC3CCCO3)c2)cs1` (centres undefined), the Percent Effect in test [1] was 1.86%; in test [2], -10.7%.

Turning to `CCC1CN(C(=O)c2ccc(Cl)cc2O)CCN1C(C)C` (centres undefined), the Percent Effect in test [1] is -3.56%; in test [2], 5.13%.

On to `CN(Cc1cnn(C)c1)C(=O)c1ccc(=O)n(C)n1`, for which the Percent Effect in test [1] was -3.08%; in test [2], -8.81%.

For the compound `Cc1ccc(CNC(=O)N2CCN(Cc3ccsc3)CC2)n1C`, the Percent Effect in test [1] was 0.896%; in test [2] it was -31.3%.

In the case of `Cc1ncoc1C(=O)N1CCn2c(COCC3CC3)cnc2C1C` (centres undefined), the Percent Effect in test [1] is 7.95%; in test [2], -10.6%.

Regarding `CCOCC(O)CN1CCN(C(=O)c2cccnc2OC)CC1` (centres undefined), the Percent Effect in test [1] is -1%; in test [2], 12.8%.

As for `COc1ccc(F)cc1C(C)NC(=O)Nc1nnc(C)s1` (centres undefined), the Percent Effect in test [1] was -0.889%; in test [2], 15.6%.

As to `O=C(Cc1ccc2c(c1)OCCO2)NC1CCCC1`, the Percent Effect in test [1] is -0.698%; in test [2], 3.29%.

For `CCc1nnc2n1CCN(C(=O)c1ccc(-c3ccco3)nc1C)C2`, the Percent Effect is -3.2% in test [1] and -27.7% in test [2].

Take `Cc1cc(-c2cnc(N3CCCC(C)C3)nc2-c2cccnc2C)on1` (centres undefined): the Percent Effect in test [1] is 7.13%; in test [2], -30.1%.

For `c1cc(CN2CCN(Cc3cscn3)CC2)cs1`, the values for the Percent Effect in test [1] and in test [2] were 1.38% and 26.6%, respectively.

Values taken from ChEMBL document CHEMBL3988442, “University of Dundee, Small-Polar-MMV Screening Library” (2021).
